These results are taken from PubChem BioAssay (NCI).

About 79,000 compounds went through this panel and 15% of them were active in at least one assay; those are over-represented in the sample as a whole. Unmarked numbers belong to inactive results. Active and inactive are the calls of the source. No stated cut-off is given here; in the data, active means growth inhibition above about 70%; inactive means the rest.

A short description of assay [1]: NCI Yeast Anticancer Drug Screen. Data for the rad50 strain (AID 155).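 Further: 0% = growth of vehicle-only cultures of the same strain.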 The settings on record: S. cerevisiae rad50 strain growth inhibition; at 50.0 µM; hits give high values. Summed up:
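Inhibition values express reduced yeast growth in compound-treated cultures relative to vehicle-treated controls.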

The nature of assay [2]: NCI Yeast Anticancer Drug Screen. Data for the mec2-1 strain (AID 157). The settings on record: S. cerevisiae mec2-1 strain, at 50.0 µM, hits give high values. Summed up:
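Mutant yeast (mec2-1) grown with compound; growth inhibition relative to vehicle control reported.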

The nature of assay [3]: NCI Yeast Anticancer Drug Screen. Data for the sgs1 mgt1 strain (AID 161).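 Further: 0% = growth of cultures given vehicle only.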 The settings on record: S. cerevisiae sgs1 mgt1 strain, at 50.0 µM, hits give high values. Summed up: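 Compounds are added to genetically altered yeast, and growth is compared with cultures given vehicle alone to give percent inhibition.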
Assay [4] can be described thus: NCI Yeast Anticancer Drug Screen. Data for the cln2 rad14 strain (AID 165).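 Further: 0% = growth equal to vehicle treated cultures.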 Particulars: S. cerevisiae cln2 rad14 strain, at 50.0 µM, hits give high values. Summed up: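 Readout is yeast growth inhibition versus vehicle-treated controls, using a strain with cln2 and rad14 alterations exposed to compound.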
A short description of assay [5]: NCI Yeast Anticancer Drug Screen. Data for the bub3 strain (AID 167). The settings on record: S. cerevisiae bub3 mutant strain, at 50.0 µM, hits give high values. Summed up: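 Steps: expose the mutant yeast strain to compound; grow alongside vehicle-treated cultures; measure growth; express inhibition against the vehicle cultures.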
Assay [6] can be described thus: NCI Yeast Anticancer Drug Screen. Data for the mlh1 rad18 strain (AID 175). Particulars: S. cerevisiae mlh1 rad18 strain growth inhibition; at 50.0 µM; hits give high values. Summed up:
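Genetically defined yeast (DNA repair-deficient) exposed to compounds; growth inhibition determined relative to vehicle.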

Turning to `Oc1cccc(N2CCN(c3cccc(O)c3)CC2)c1`, the growth inhibition in assay [1] was 2.45%; in assay [2], -26.9%; in assay [3] it was 3.7%; in assay [4], 9.15%; in assay [5] it was 5.85%; in assay [6], -15%.

As for `CC1=NN(c2ccccc2C)C(=O)C1`, the growth inhibition was 2.05% in assay [1]; -27.8% in assay [2]; -5.1% in assay [3]; -2.6% in assay [4]; -27.9% in assay [5]; 8.1% in assay [6].

Turning to `O=c1n(-c2ccccc2)c(=O)n2c(=O)n(-c3ccccc3)c(=O)n12`, the growth inhibition was -23.4% in assay [1]; -1.55% in assay [2]; -10.7% in assay [3]; -44.9% in assay [4]; -9% in assay [5]; 1.15% in assay [6].

Turning to `O=C1N(c2ccccc2)C(=O)C2(SC=NN2Cc2ccccc2)N1c1ccccc1` (stereo unspecified), the growth inhibition in assay [1] was -7%; in assay [2] it was 2%; in assay [3], -18.6%; in assay [4], 8.2%; in assay [5] it was 11.8%; in assay [6], 10.7%.

In the case of `Cc1ccc(NC(=O)CC2Sc3ccccc3NC2=O)c(C)c1` (stereo unspecified), the growth inhibition in assay [1] is -7.6%; in assay [2], -7.35%; in assay [3] it was 7.5%; in assay [4], -4.4%; in assay [5] it was -20.3%; in assay [6] it was -11.8%.

On to `CCc1cc(Cc2cc(CC)c(NC(=O)C(=O)CC(=O)c3sc(-c4cccnc4)nc3C)c(CC)c2)cc(CC)c1NC(=O)C(=O)CC(=O)c1sc(-c2cccnc2)nc1C`, for which the growth inhibition in assay [1] was -26.8%; in assay [2] it was -26.9%; in assay [3], -27.8%; in assay [4], -0.05%; in assay [5], -35.9%; in assay [6], -19.8%.

Consider `CN/N=C(\C(=O)Nc1ccc(C)c(C)c1)C(C(=O)OC)c1nc2ccc([N+](=O)[O-])cc2[nH]c1=O` (stereo unspecified), for which the growth inhibition in assay [1] is -42.9%; in assay [2] it was 2.7%; in assay [3], -19.1%; in assay [4], 19.3%; in assay [5], -1.25%; in assay [6] it was -18.2%.

In the case of `O=c1oc2c(ccc3ccccc32)c(O)c1-c1cccc2ccccc12`, the growth inhibition in assay [1] is 99.2% (active); in assay [2], 99.5% (active); in assay [3], 99.5% (active); in assay [4], 99% (active); in assay [5], 97.7% (active); in assay [6], 99.3% (active).

As to `CCN1CCCN(CC)C1=O`, the growth inhibition in assay [1] is 6.1%; in assay [2], 4.15%; in assay [3] it was -4.4%; in assay [4], -30.4%; in assay [5], -0.45%; in assay [6], 0.1%.

Regarding `O1[SiH]2[SiH]3O[SiH]3[SiH]3O[SiH]3[SiH]12` (stereo unspecified), the growth inhibition is -16.8% in assay [1]; -11.7% in assay [2]; -8.2% in assay [3]; -16.6% in assay [4]; -4.35% in assay [5]; -26.6% in assay [6].

Take `CC(=O)C(c1ccccc1)S(=O)(=O)c1ccc(C)cc1` (stereo unspecified): the growth inhibition is 13.8% in assay [1]; -18.4% in assay [2]; -11.7% in assay [3]; -42.4% in assay [4]; 24.9% in assay [5]; -1.5% in assay [6].

For the compound `CCCCCCCCCCCCCCCC(=O)NCNC(=O)CCCCCCCCCCCCCCC`, the growth inhibition in assay [1] was -2.15%; in assay [2], -9.75%; in assay [3], -20.4%; in assay [4], -6.55%; in assay [5], 2.65%; in assay [6] it was -14.2%.

Take `CO[C@@]12CC(=O)/C(=C(O)\C=C\c3ccccc3)C(=O)[C@]1(OC)Cc1ccccc1O2`: the growth inhibition in assay [1] was 35.1%; in assay [2], 31.9%; in assay [3] it was 33.6%; in assay [4], 18.6%; in assay [5], 34.2%; in assay [6], 24.6%.

On to `N/C(=N\OC(=O)Nc1ccc(CSc2ccc(Cl)cc2)o1)c1ccccn1`, for which the growth inhibition was 2.9% in assay [1]; -22.8% in assay [2]; -14.1% in assay [3]; 10.8% in assay [4]; -16.9% in assay [5]; -31.6% in assay [6].

Consider `CN1C(=O)N/C(=C\c2ccc(S(=O)(=O)N/N=C/c3ccccc3)cc2)C1=O`, for which the growth inhibition in assay [1] was 16.4%; in assay [2] it was 44.9%; in assay [3], 20.1%; in assay [4], -2.55%; in assay [5], 2.75%; in assay [6], 39.9%.

As for `CC(C)NC(=O)OCc1cn2c(c1COC(=O)NC(C)C)CCC2`, the growth inhibition in assay [1] is 20.4%; in assay [2], 12.8%; in assay [3], 36%; in assay [4], 22.4%; in assay [5], 14.2%; in assay [6], 35%.

For `CCCCOCCOCCOC(=O)c1ccc(C)cc1`, the growth inhibition in assay [1] is 3.9%; in assay [2] it was -11%; in assay [3] it was -13.8%; in assay [4] it was -49.9%; in assay [5], 46%; in assay [6] it was 11%.

Consider `CC(=O)NC(N)=O`, for which the growth inhibition in assay [1] was 3.9%; in assay [2] it was 2.2%; in assay [3], 28.4%; in assay [4], -30.9%; in assay [5] it was -1.9%; in assay [6], 1.6%.

Consider `CC(=O)NC(Cc1c[nH]c2ccccc12)C(=O)Oc1ccc([N+](=O)[O-])cc1` (stereo unspecified), for which the growth inhibition in assay [1] was -9.2%; in assay [2], 23.1%; in assay [3], 24.6%; in assay [4], 13.1%; in assay [5], 9.3%; in assay [6], 17.6%.

Turning to `CC1C(OC(=O)CCl)CCC2C1(C)CCC1C2(C)CCC2(C)C3CC(C)(C)CCC3(C)CCC12C` (stereo unspecified), the growth inhibition was -13.2% in assay [1]; 1% in assay [2]; -1.85% in assay [3]; -12.2% in assay [4]; 2.15% in assay [5]; -10.2% in assay [6].

In the case of `COc1cc2c(c(OC)c1OC)-c1ccc(SCC3CCC4CC3C4(C)C)c(=O)cc1C(NC(C)=O)CC2` (stereo unspecified), the growth inhibition in assay [1] was 97.5% (active); in assay [2] it was 97.3% (active); in assay [3], 98% (active); in assay [4], 96.2% (active); in assay [5] it was 95.9% (active); in assay [6], 96.9% (active).
